Assay results: PMC7862700, “An all-to-all approach to the identification of sequence-specific readers for epigenetic DNA modifications on cytosine”

Tests used:
Assay in all cases: DAPPL (digital affinity profiling via proximity ligation, sequencing); 10 mM Tris-HCl pH 7.5, 50 mM NaCl, 1 mM DTT, 4% glycerol, room temperature, 30 min; GST-TFs on glutathione beads, 16-mer random dsDNA library, 0.1% formaldehyde crosslink after washing; high values mean tight binding
Conditions in all cases: protein: recombinant; tags: N-terminal GST; dsDNA, one strand shown
FLI1 = target: T1, FLI1 (Homo sapiens, UniProt Q01543 1-452)
T1 sequence: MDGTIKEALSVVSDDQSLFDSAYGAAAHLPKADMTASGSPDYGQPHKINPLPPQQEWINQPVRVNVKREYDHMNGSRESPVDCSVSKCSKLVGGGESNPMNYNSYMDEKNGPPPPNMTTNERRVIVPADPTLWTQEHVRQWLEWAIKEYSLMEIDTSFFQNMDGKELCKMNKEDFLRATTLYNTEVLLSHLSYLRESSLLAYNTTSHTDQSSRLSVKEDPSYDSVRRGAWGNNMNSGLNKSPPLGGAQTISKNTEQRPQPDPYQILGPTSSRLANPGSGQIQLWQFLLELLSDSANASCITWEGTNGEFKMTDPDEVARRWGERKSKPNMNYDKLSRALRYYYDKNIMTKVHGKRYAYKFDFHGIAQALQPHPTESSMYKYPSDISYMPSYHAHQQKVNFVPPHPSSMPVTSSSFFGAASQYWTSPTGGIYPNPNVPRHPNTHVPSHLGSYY
In short: (§1)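 Pools were built from human transcription factors expressed in yeast as GST fusions, captured on glutathione beads and DNA-barcoded, along with a tag-only sample. Incubation with 200 nmole of a 16-mer random double-stranded DNA library lasted 30 min at room temperature in Tris/NaCl/DTT/glycerol buffer, and was followed by washing, 0.1% formaldehyde crosslinking, proximity ligation, PCR amplification and Illumina NextSeq500 sequencing. Binding signal is the quotient of each hexamer's read frequency for a factor and its frequency for the tag-only sample.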

GABPA = target: T2, GABPA (Homo sapiens, UniProt Q06546 1-454)
T2 sequence: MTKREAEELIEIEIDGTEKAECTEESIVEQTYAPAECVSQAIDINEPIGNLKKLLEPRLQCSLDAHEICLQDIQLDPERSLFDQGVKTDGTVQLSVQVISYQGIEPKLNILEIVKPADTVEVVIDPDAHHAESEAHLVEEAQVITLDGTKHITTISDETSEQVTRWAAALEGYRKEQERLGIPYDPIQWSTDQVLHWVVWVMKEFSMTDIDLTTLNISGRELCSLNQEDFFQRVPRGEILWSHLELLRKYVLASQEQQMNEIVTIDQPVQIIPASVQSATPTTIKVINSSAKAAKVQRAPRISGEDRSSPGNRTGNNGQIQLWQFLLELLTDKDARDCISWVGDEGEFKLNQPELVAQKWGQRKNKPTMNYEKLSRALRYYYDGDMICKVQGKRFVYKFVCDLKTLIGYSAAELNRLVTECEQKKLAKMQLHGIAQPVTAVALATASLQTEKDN
In short: as §1

ERG = target: T3, ERG (Homo sapiens, UniProt P11308 1-479)
T3 sequence: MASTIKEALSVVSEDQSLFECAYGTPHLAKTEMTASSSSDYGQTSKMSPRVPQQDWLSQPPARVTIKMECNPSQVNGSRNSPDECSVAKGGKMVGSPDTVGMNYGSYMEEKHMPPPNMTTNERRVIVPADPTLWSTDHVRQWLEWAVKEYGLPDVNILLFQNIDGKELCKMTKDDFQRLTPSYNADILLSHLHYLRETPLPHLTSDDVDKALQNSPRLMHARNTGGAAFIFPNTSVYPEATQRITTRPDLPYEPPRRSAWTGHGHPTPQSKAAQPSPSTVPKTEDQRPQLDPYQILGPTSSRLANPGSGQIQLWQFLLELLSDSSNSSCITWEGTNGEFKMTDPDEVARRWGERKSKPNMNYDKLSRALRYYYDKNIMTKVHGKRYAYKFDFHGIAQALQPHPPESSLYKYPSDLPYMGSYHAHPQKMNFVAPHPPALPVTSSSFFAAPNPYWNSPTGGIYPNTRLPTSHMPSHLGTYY
In short: as §1

ELF1 = ELF1 (Homo sapiens, UniProt P32519 1-619)
Sequence of ELF1 (P32519 whole entry): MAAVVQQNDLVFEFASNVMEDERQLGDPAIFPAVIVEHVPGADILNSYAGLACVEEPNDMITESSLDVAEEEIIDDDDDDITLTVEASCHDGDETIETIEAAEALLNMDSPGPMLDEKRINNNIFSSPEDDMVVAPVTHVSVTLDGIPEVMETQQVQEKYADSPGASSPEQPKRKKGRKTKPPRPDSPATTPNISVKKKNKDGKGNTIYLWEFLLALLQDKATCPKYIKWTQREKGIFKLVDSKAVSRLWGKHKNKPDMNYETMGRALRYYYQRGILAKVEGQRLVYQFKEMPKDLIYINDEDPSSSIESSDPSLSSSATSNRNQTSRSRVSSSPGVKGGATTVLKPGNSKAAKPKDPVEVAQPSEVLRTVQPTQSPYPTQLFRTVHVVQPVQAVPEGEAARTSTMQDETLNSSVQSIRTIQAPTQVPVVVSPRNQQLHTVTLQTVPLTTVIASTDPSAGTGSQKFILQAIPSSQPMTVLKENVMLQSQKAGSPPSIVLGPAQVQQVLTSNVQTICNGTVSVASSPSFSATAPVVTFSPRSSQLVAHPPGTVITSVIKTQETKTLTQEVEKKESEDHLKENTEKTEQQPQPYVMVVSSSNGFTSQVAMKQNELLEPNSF
In short: as §1

EHF = target: T4, EHF (Homo sapiens, UniProt Q9NZC4 1-300)
T4 sequence: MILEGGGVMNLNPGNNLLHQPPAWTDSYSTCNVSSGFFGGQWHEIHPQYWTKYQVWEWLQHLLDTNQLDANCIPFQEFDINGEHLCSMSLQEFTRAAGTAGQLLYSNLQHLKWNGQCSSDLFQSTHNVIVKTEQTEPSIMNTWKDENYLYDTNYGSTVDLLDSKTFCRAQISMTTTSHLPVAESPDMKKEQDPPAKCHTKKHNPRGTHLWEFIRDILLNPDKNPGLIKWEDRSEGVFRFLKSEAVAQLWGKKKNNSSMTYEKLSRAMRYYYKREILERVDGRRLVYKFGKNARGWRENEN
In short: as §1

SPI1 = SPI1 (Homo sapiens, UniProt P17947 1-270)
In short: as §1

ETV5 = ETV5 (Homo sapiens, UniProt P41161 1-510)
Sequence of ETV5 (P41161 whole entry): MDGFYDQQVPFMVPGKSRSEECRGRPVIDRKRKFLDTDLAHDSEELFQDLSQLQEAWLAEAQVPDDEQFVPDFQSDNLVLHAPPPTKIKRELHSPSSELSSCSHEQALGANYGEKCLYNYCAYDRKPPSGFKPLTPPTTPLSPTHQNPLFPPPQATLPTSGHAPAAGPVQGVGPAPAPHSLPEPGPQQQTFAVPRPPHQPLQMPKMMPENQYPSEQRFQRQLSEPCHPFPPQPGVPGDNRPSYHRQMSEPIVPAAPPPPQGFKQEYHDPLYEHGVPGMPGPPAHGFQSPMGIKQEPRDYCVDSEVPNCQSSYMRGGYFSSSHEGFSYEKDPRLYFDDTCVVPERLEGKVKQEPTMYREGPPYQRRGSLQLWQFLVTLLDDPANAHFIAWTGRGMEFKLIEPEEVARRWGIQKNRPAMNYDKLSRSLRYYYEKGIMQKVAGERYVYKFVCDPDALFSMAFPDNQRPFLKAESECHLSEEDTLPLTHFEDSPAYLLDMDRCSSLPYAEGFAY
In short: as §1

ELF4 = ELF4 (Homo sapiens, UniProt Q99607 1-663)
Sequence of ELF4 (Q99607 whole entry): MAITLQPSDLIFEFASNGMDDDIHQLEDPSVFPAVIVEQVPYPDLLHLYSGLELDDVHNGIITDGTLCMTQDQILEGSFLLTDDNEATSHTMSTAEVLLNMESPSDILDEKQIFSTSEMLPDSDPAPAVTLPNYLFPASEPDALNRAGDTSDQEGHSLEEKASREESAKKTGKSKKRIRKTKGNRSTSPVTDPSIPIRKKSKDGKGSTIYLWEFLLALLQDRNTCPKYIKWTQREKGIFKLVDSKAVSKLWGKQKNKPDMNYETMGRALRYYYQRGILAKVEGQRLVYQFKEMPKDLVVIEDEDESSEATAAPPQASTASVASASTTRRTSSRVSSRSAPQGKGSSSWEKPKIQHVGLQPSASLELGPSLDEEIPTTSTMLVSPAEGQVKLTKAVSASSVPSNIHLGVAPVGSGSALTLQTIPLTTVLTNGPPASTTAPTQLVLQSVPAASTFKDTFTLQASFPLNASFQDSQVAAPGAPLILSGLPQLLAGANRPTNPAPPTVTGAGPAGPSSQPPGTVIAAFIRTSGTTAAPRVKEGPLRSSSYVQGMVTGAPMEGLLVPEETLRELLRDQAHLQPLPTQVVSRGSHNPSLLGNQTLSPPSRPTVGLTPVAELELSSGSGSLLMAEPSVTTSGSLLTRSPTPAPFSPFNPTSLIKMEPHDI
In short: as §1

ETV2 = target: T5, ETV2 (Homo sapiens, UniProt O00321 1-342)
T5 sequence: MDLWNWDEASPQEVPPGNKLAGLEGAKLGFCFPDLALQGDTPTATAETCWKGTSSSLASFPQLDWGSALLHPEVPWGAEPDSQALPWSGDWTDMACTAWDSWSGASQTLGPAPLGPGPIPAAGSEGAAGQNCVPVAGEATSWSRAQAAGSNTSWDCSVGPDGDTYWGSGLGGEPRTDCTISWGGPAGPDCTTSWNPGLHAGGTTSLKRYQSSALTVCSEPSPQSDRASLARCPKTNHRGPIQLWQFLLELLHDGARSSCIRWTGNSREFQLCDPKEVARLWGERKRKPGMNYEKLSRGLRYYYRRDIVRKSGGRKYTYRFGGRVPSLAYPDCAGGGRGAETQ
In short: as §1

ETV1 = ETV1 (Homo sapiens, UniProt P50549 1-477)
Sequence of ETV1 (P50549 whole entry): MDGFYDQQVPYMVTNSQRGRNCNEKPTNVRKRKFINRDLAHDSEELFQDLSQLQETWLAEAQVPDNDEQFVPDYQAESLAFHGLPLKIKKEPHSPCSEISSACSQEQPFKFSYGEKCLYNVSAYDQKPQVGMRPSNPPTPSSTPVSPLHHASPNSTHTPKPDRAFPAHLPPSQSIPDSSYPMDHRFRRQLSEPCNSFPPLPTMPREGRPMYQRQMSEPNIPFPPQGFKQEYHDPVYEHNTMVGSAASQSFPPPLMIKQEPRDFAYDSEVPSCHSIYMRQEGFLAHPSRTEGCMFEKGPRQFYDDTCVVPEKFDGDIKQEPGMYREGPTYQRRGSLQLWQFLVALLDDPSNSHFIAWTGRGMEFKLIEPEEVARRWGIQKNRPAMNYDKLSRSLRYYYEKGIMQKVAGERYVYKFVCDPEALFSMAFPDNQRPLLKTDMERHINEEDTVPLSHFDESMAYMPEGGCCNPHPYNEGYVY
In short: as §1

ERF = target: T6, ERF (Homo sapiens, UniProt P50548 1-548)
T6 sequence: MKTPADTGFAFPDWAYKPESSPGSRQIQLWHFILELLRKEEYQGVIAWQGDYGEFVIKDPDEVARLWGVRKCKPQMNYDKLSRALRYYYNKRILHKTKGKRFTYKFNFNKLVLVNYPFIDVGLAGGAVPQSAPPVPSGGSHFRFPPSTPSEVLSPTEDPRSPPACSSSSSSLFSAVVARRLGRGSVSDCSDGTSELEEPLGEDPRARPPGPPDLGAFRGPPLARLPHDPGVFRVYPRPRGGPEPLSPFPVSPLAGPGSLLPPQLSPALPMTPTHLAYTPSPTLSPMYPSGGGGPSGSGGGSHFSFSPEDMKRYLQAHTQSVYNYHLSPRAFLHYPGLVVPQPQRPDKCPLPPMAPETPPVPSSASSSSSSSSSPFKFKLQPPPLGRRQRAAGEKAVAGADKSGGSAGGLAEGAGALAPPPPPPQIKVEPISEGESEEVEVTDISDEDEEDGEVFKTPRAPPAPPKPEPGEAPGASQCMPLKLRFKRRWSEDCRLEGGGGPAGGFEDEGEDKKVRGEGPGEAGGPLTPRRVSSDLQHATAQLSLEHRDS
In short: as §1

ETV3L = target: T7, ETV3L (Homo sapiens, UniProt Q6ZN32 1-361)
T7 sequence: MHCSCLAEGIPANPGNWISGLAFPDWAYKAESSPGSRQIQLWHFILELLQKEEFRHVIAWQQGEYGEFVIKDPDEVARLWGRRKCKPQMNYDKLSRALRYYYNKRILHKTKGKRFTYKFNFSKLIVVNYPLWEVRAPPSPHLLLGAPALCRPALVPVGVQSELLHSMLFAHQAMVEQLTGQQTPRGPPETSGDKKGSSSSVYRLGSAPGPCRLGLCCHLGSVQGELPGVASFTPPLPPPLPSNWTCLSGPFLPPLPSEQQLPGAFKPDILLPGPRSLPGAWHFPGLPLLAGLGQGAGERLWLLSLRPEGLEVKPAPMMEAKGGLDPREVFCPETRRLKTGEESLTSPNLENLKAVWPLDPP
In short: as §1

ETS2 = target: T8, ETS2 (Homo sapiens, UniProt P15036 1-469)
T8 sequence: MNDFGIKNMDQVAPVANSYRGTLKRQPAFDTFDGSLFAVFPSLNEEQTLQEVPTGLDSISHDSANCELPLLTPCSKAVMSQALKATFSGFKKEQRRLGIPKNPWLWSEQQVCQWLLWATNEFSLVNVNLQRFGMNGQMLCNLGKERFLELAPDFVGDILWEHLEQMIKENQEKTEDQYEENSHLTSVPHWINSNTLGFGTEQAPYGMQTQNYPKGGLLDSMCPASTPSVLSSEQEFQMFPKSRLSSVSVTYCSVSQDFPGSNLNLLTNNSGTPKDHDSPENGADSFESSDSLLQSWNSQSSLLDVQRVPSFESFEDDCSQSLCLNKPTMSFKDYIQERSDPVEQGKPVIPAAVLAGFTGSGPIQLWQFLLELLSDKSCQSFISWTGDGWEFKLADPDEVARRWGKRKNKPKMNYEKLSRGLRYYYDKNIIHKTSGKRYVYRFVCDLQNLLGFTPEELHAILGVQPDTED
In short: as §1

ETV7 = target: T9, ETV7 (Homo sapiens, UniProt Q9Y603 1-341)
T9 sequence: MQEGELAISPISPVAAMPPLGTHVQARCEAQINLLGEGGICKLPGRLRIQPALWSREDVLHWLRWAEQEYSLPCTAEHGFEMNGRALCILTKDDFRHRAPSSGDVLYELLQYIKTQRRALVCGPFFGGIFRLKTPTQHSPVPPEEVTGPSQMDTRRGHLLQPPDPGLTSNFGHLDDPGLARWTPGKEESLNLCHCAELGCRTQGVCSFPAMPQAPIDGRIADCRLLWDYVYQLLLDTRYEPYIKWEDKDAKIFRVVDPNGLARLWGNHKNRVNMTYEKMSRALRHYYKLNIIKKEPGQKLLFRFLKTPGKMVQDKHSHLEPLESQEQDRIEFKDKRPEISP
In short: as §1

ETV3 = target: T10, ETV3 (Homo sapiens, UniProt P41162-2 1-143)
T10 sequence: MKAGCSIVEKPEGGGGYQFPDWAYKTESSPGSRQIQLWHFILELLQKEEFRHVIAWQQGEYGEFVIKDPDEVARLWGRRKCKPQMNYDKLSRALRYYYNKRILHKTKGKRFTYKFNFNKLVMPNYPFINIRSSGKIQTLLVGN
In short: as §1

ETV6 = ETV6 (Homo sapiens, UniProt P41212 1-452)
Sequence of ETV6 (P41212 whole entry): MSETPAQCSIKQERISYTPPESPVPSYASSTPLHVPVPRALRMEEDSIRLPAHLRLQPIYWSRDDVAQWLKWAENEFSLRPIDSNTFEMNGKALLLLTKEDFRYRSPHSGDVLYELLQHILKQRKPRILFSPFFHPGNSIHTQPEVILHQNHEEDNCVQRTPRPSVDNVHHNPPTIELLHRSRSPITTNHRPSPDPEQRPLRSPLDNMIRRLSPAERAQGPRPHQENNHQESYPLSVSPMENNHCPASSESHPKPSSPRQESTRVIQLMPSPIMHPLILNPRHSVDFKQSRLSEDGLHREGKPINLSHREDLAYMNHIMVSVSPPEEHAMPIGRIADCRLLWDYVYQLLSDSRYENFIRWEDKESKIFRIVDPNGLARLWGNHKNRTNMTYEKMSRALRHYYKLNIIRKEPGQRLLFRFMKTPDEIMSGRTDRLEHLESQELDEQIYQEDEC
In short: as §1

GTTACG
binding signal (FLI1): 1.08 fold enrichment (6-mer frequency, TF over GST control)
binding signal (GABPA): 1.01 fold enrichment (6-mer frequency, TF over GST control)
binding signal (ERG): 1.01 fold enrichment (6-mer frequency, TF over GST control)
binding signal (ELF1): 1.07 fold enrichment (6-mer frequency, TF over GST control)
binding signal (EHF): 1.03 fold enrichment (6-mer frequency, TF over GST control)
binding signal (SPI1): 1.01 fold enrichment (6-mer frequency, TF over GST control)
binding signal (ETV5): 1.03 fold enrichment (6-mer frequency, TF over GST control)
binding signal (ELF4): 1.02 fold enrichment (6-mer frequency, TF over GST control)
binding signal (ETV2): 1.22 fold enrichment (6-mer frequency, TF over GST control)
binding signal (ETV1): 1.07 fold enrichment (6-mer frequency, TF over GST control)
binding signal (ERF): 1.06 fold enrichment (6-mer frequency, TF over GST control)
binding signal (ETV3L): 1.14 fold enrichment (6-mer frequency, TF over GST control)
binding signal (ETS2): 1.06 fold enrichment (6-mer frequency, TF over GST control)
binding signal (ETV7): 1.02 fold enrichment (6-mer frequency, TF over GST control)
binding signal (ETV3): 1.04 fold enrichment (6-mer frequency, TF over GST control)
binding signal (ETV6): 1.09 fold enrichment (6-mer frequency, TF over GST control)
